Experimental data published in PubChem BioAssay (EPA / NIEHS).
Records with an inconclusive call do not appear. Active and inactive are the calls of the source. How the source made its calls, unless noted: active means hit-call score of the fitted dose curve at least 0.9, where 1 is the maximum; inactive means score below 0.9. Peptide text beside a SMILES is read from it.

Legend:
[1] = ATG_TCF_b_cat_CIS: Attagene CIS-FACTORIAL HepG2 Assay for human T-Cell-Factor with beta-catenin (TCF/b-cat) (AID 2282965); conditions: HepG2 TCF/beta-catenin cis-reporter transcription, actives raise or lower the signal
Outline: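 HepG2 cells transiently transfected with multiple cis-promoter-regulated reporter transcription units, so endogenous transcription factor activity is measured. Reporter mRNA read 24 hours after dosing by RT-PCR, fluorescent labelling and capillary electrophoresis; bidirectional fitting against DMSO.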

[2] = ATG_TAL_CIS: Attagene CIS-FACTORIAL HepG2 Assay for human TAL Basal Promoter (AID 2282966); conditions: HepG2 Attagene cis-factorial TAL promoter reporter; actives raise or lower the signal;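 further: background control endpoint measuring basal TAL promoter reporter mRNA not a specific factor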
Outline: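 Endogenous transcription-factor activity is sensed in HepG2 cells through transfected cis-promoter reporter constructs. After 24 h dosing, reporter transcripts are quantified by RT-PCR and capillary electrophoresis. Gain or loss of signal is fitted relative to DMSO.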

[3] = ATG_TGFb_CIS: Attagene CIS-FACTORIAL HepG2 Assay for human Transforming Growth Factor (TGF) (AID 2282967); conditions: HepG2 Attagene CIS TGFb reporter, mRNA transcription; actives raise or lower the signal
Outline: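 Cells were dosed for 24 hours, after which total RNA was reverse-transcribed and reporter sequences amplified, labeled and sized by capillary electrophoresis. Activity was fitted in both directions against DMSO.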

[4] = ATG_VDRE_CIS: Attagene CIS-FACTORIAL HepG2 Assay for human Vitamin D Receptor Element (VDRE) (AID 2282968); conditions: HepG2 VDRE cis-reporter transcription, actives raise or lower the signal
Outline: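 Steps: transfect HepG2 with multiple reporter transcription units; dose chemicals 24 h; isolate RNA; RT-PCR; label with 6-FAM primer extension; HpaI digest; capillary electrophoresis. Curves fitted both directions against DMSO.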

[5] = molecular target: Estrogen receptor (Homo sapiens) (UniProt P03372); assay: ATG_ERa_TRANS: Attagene TRANS-FACTORIAL HepG2 Assay for human Estrogen Receptor alpha (ERa) (AID 2282970; active means hit-call score of the fitted dose curve at least 0.9, where 1 is the maximum); conditions: HepG2 Attagene TRANS ERa GAL4 reporter, mRNA
Estrogen receptor (Homo sapiens), sequence (P03372 whole entry, looked up, the tested form may be a part): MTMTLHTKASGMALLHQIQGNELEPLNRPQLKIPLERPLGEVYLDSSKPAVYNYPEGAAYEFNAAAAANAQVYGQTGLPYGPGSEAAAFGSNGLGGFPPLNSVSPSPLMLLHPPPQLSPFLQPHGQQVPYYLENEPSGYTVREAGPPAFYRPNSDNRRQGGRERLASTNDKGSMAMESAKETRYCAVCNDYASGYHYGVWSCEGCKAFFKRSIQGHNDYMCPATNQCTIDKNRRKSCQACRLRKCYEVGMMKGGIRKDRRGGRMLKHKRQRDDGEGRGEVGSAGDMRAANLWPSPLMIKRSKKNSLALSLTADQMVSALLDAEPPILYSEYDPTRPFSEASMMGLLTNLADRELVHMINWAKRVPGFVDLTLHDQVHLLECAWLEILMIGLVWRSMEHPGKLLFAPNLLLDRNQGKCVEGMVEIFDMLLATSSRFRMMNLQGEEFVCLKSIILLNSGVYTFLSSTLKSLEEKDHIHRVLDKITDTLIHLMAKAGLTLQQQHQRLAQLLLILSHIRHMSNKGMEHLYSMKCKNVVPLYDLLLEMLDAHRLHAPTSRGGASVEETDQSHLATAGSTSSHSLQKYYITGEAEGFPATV
Outline: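 Transfected HepG2 cells carrying GAL4-UAS-driven reporter units were dosed for 24 hours. Total RNA was reverse-transcribed, reporter sequences PCR-amplified, FAM-labelled, HpaI-digested and resolved by capillary electrophoresis. Increases over DMSO control defined activity.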

[6] = molecular target: X-box-binding protein 1 (Homo sapiens) (UniProt P17861); assay: ATG_Xbp1_CIS: Attagene CIS-FACTORIAL HepG2 Assay for human X-box Binding Protein 1 (XBP1) (AID 2282972); conditions: HepG2 XBP1 cis-element reporter, Attagene multiplex; actives raise or lower the signal
X-box-binding protein 1 (Homo sapiens), sequence (P17861 whole entry, looked up): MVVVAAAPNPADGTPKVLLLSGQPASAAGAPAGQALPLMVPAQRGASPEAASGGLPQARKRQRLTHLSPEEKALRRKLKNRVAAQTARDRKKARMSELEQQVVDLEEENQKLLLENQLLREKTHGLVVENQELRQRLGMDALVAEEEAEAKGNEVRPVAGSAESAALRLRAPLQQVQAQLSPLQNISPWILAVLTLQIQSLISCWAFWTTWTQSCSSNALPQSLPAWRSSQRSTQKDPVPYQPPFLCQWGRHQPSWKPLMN
Outline: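 Reporter transcripts were quantified by RT-PCR with fluorescent primer extension and capillary electrophoresis after 24 h chemical exposure. Cells: transiently transfected HepG2 carrying cis-regulated reporter constructs; data fitted bidirectionally relative to DMSO.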

[7] = ATG_M_19_TRANS: Attagene TRANS-FACTORIAL HepG2 Assay for M19 Transcription Factor (Internal Marker) (AID 2282974; active means hit-call score of the fitted dose curve at least 0.9, where 1 is the maximum); conditions: HepG2 Attagene TRANS-FACTORIAL M19 internal marker reporter
Outline: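 Cells: human HepG2, transiently transfected with multiplexed reporter transcription units. Exposure: 24 h. Detection: RT-PCR of reporter mRNA with capillary electrophoresis. Analysis: gain-of-signal vs DMSO.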

[8] = ATG_GAL4_TRANS: Attagene TRANS-FACTORIAL HepG2 Assay for GAL4 (Internal Marker) (AID 2282976; active means hit-call score of the fitted dose curve at least 0.9, where 1 is the maximum); conditions: HepG2 Attagene TRANS GAL4 internal marker reporter
Outline: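 Fluorescence from capillary electrophoresis of labelled RT-PCR products quantifies reporter mRNA induction after 24 h dosing of HepG2 cells carrying transfected GAL4-UAS reporter transcription units. Vehicle DMSO serves as baseline.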

[9] = molecular target: Steroid hormone receptor ERR1 (Homo sapiens) (UniProt P11474); assay: ATG_ERRa_TRANS: Attagene TRANS-FACTORIAL HepG2 Assay for human Estrogen-Related Receptor alpha (ERRa) (AID 2282971; active means hit-call score of the fitted dose curve at least 0.9, where 1 is the maximum); conditions: HepG2 Attagene TRANS reporter, ERRa transactivation
Steroid hormone receptor ERR1 (Homo sapiens), sequence (P11474 whole entry, looked up, the tested form may be a part): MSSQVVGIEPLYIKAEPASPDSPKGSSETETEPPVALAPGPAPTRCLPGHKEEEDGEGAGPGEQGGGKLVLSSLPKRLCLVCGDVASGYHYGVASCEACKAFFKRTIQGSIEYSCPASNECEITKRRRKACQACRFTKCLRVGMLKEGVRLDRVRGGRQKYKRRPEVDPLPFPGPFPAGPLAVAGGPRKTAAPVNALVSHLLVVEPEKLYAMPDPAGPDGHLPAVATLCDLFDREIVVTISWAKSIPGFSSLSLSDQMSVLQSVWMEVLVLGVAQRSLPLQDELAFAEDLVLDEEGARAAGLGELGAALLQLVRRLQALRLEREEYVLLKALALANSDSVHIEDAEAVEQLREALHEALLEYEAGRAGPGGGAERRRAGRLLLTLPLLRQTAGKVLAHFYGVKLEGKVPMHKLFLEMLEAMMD
Outline: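 HepG2 cells were transiently transfected with multiple GAL4-UAS reporter units, then dosed with compound for 24 h. Total RNA was reverse-transcribed, reporter cDNA PCR-amplified and fluorescently labelled, and fragments resolved by capillary electrophoresis; induction was compared with DMSO.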

[10] = molecular target: Nuclear receptor subfamily 1 group I member 3 (Homo sapiens) (UniProt Q14994); assay: ATG_CAR_TRANS: Attagene TRANS-FACTORIAL HepG2 Assay for human Constitutive Androstane Receptor (CAR) (AID 2282969; active means hit-call score of the fitted dose curve at least 0.9, where 1 is the maximum;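 further: activators raise reporter mRNA above DMSO so AC50 marks induction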); conditions: HepG2 Attagene TRANS-FACTORIAL CAR reporter
Nuclear receptor subfamily 1 group I member 3 (Homo sapiens), sequence (Q14994 whole entry, looked up, the tested form may be a part): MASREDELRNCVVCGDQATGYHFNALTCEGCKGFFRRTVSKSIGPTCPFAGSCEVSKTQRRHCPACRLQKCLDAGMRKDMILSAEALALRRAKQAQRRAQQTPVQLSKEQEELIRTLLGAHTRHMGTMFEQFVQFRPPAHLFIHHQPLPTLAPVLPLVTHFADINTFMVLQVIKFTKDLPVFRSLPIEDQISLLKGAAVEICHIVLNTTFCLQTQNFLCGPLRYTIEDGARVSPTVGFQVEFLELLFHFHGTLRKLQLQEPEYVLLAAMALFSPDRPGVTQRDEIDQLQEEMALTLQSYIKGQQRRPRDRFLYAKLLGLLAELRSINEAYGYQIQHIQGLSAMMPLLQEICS
Outline: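 Steps: transient transfection of HepG2 with multiple GAL4-UAS reporter units; 24 h compound incubation; RNA isolation, RT-PCR, 6-FAM primer extension, HpaI digest; capillary electrophoresis. Gain-of-signal relative to DMSO negative control.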

Measured: AC50

CCCCCC[C@@H](O)C/C=C\CCCCCCCC(=O)OCC(O)CO (some centres not stated)
active: [2] 164 µM | [6] 175 µM
not listed: [9] | [10]
inactive: all other assays above

CC(C)(C)N
inactive: [1] | [2] | [3] | [4] | [6] | [7]

CC(=O)OC(C)c1ccccc1 (configuration not stated)
inactive: [1] | [2] | [3] | [4] | [6] | [8]

Nc1ccc(C(=O)OCCCOC(=O)c2ccc(N)cc2)cc1
active: [4] 48.8 µM
not listed: [9] | [10]
inactive: all other assays above

CC(=O)C(C)C
not listed: [7] | [9] | [10]
inactive: all other assays above

CC(=O)OC1CCCCC1
not listed: [5] | [7] | [10]
inactive: all other assays above

CC(C)(C)NC(=O)[C@H]1CC[C@H]2[C@@H]3CC[C@H]4NC(=O)C=C[C@]4(C)[C@H]3CC[C@]12C
not listed: [9] | [10]
inactive: all other assays above

CC1CC(=O)CC(C)(C)C1 (configuration not stated)
inactive: [1] | [2] | [3] | [4] | [6]

N#CC1(N)CCCCC1
inactive: [1] | [2] | [3] | [4] | [6] | [7]

O=S(=O)(O)c1ccc(Nc2nc(Nc3ccc(C=Cc4ccc(Nc5nc(Nc6ccc(S(=O)(=O)O)cc6)nc(N(CCO)CCO)n5)cc4S(=O)(=O)O)c(S(=O)(=O)O)c3)nc(N(CCO)CCO)n2)cc1
not listed: [5] | [7] | [10]
inactive: all other assays above

CC(c1cc(C(C)(C)C)cc(C(C)(C)C)c1O)c1cc(C(C)(C)C)cc(C(C)(C)C)c1O
inactive: [1] | [2] | [3] | [4] | [6]

CC(=O)OCc1ccccc1
not listed: [7] | [9] | [10]
inactive: all other assays above

CCCCOC(=O)C(C)CC (configuration not stated)
inactive: [1] | [2] | [3] | [4] | [6]

Clc1cccnc1
not listed: [5] | [9] | [10]
inactive: all other assays above

C/C=C/C=C/CCCCCCCO
inactive: [1] | [2] | [3] | [6] | [7]
active: [4] 22.7 µM

O=C(O[C@@H]1Cc2c(O)cc(O)cc2O[C@@H]1c1cc(O)c(O)c(O)c1)c1cc(O)c(O)c(O)c1
active: [1] 36 µM
not listed: [7] | [9] | [10]
inactive: all other assays above

CCC(C)c1ccccc1 (configuration not stated)
not listed: [5] | [9] | [10]
inactive: all other assays above

Cc1ccccc1CCO
inactive: [1] | [2] | [3] | [4] | [6] | [7]

CCCCCCCCCCCCCc1ccccc1
inactive: [1] | [2] | [3] | [4] | [6]

CC(CC(C)C)=NO
inactive: [1] | [2] | [3] | [4] | [6]

CC12CCC(CC1)C(C)(C)O2
inactive: [1] | [2] | [3] | [4] | [6]

CCCCCC(=O)OCC
not listed: [5] | [9] | [10]
inactive: all other assays above

Nc1ccc(Cl)c(N)c1
not listed: [9] | [10]
inactive: all other assays above

C1CCSC1
inactive: [1] | [2] | [3] | [4] | [9] | [6]

CC1=CP(=O)(c2ccccc2)CC1 (configuration not stated)
not listed: [5] | [8] | [10]
inactive: all other assays above

CC(C)C(=O)OCCc1ccccc1
not listed: [9] | [10]
inactive: all other assays above

CCCC(C)C(=O)OCC (configuration not stated)
not listed: [7] | [9] | [10]
inactive: all other assays above

O=C(O)c1ccc2c(c1)C(=O)OC2=O
inactive: [1] | [2] | [3] | [4] | [6] | [7]

CCC(=O)C1CC(C(C)C)CC=C1C (configuration not stated)
inactive: [1] | [2] | [3] | [5] | [9] | [6]

CCOC(=O)OC(=O)OCC
inactive: [1] | [2] | [3] | [4] | [6] | [8]

CC1=CC=C(C(C)C)CC1
not listed: [4] | [8] | [9]
inactive: all other assays above

C=CCCCCCCCCOC(C)=O
not listed: [4] | [10]
inactive: all other assays above

CCN1CN(CC)CN(CC)C1
active: [1] 132 µM | [6] 162 µM
inactive: [2] | [3] | [5]

Nc1ccc(C(=O)O)cc1
inactive: [1] | [2] | [3] | [5] | [6] | [7]

O=C(O)CCCC(=O)O
inactive: [1] | [2] | [3] | [5] | [6]

CCCCOCCOC(=O)COc1ccc(Cl)cc1Cl
inactive: [1] | [2] | [3] | [4] | [6] | [8]

CC=C(C)C(C)=O
inactive: [1] | [2] | [3] | [10] | [6] | [8]

CC(=O)OC/C=C(/C)CCC=C(C)C
not listed: [4] | [9] | [10]
inactive: all other assays above

CN(C)Cc1cc(CN(C)C)c(O)c(CN(C)C)c1
inactive: [1] | [2] | [3] | [5] | [6]

CC1=CCC(C(C)C)C=C1 (configuration not stated)
inactive: [1] | [2] | [3] | [5] | [6]

CC(C)CCCCCOC(=O)CS
inactive: [1] | [2] | [3] | [10] | [6] | [8]

O=C1CCCCCCCCCCC1
inactive: [1] | [2] | [3] | [10] | [6]
active: [5] 21.2 µM

CCC(C)C(=O)OCCc1ccccc1 (configuration not stated)
inactive: [1] | [2] | [3] | [5] | [6]

CCOC(=O)c1ccccc1C
inactive: [1] | [2] | [3] | [6]

O=C(Cl)c1c(Cl)c(Cl)c(C(=O)Cl)c(Cl)c1Cl
active: [3] 0.74 µM
not listed: [4] | [7] | [10]
inactive: all other assays above

C=C(C)C1CC=C(C)CC1 (configuration not stated)
not listed: [4] | [7] | [9]
inactive: all other assays above

COC(=O)[C@H](Cc1ccccc1)NC(=O)[C@@H](N)CC(=O)O (H-Asp-Phe-OMe)
inactive: [1] | [2] | [3] | [5] | [6]

c1ccc2c(c1)[nH]c1ccccc12
not listed: [4] | [7] | [9]
inactive: all other assays above

C=C1C[C@H]2[C@@H]3C=C(C)C4=CC(=O)CC[C@]4(C)[C@H]3CC[C@]2(C)[C@@]1(OC(C)=O)C(C)=O
active: [1] 18.9 µM | [2] 52.8 µM | [6] 88 µM
inactive: [3] | [8]

O=C(O)c1cc(O)c2ccccc2c1O
inactive: [1] | [5] | [9] | [6]
active: [2] 51.6 µM | [3] 33.4 µM

O=C(Oc1ccccc1)c1ccccc1O
not listed: [4] | [7] | [9]
inactive: all other assays above

COC(=O)c1ccccc1C
inactive: [1] | [2] | [3] | [6]

CO[Si](CCCS)(OC)OC
not listed: [4] | [9] | [10]
inactive: all other assays above

CCCCC1CCC(=O)O1 (configuration not stated)
not listed: [4] | [8]
inactive: all other assays above

CCCCCCOc1ccc(N)cc1
not listed: [3] | [7] | [8]
inactive: all other assays above

COC(=O)c1ccc(C(=O)OC)c(C(=O)OC)c1
not listed: [4] | [8]
inactive: all other assays above

C=CCOC(=O)c1ccc(C(=O)OCC=C)c(C(=O)OCC=C)c1
inactive: [1] | [2] | [10] | [5] | [6]
active: [4] 41.6 µM

CO[Si](C)(C)OC
not listed: [4] | [9]
inactive: all other assays above
